Results filed as inconclusive are left out. Activity calls are given as the source filed them. Unless noted, the call rests on the fitted dose curve; in most records, active means well fitted curve in the direction sought with a large enough effect in the repeat runs; inconclusive means weak or mixed curves; inactive means no such curve, though single readings can be large; an effect the other way counts as inactive or inconclusive.
Experiments:
[1] = qHTS assay for small molecule agonists of the p53 signaling pathway (AID 651631; calls by dose curve; further: nearly all actives have a fitted effect of over 15% in size)
In short: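 Readout was fluorescence from the LiveBLAzer FRET substrate, applied for 2 h at room temperature after 16 h compound exposure at 37 °C. Cells were the p53RE-bla HCT-116 line, with beta-lactamase driven by p53 response elements.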

[2] = qHTS assay for small molecules that induce genotoxicity in human embryonic kidney cells expressing luciferase-tagged ATAD5 (AID 651632); further: nearly all actives have a fitted effect of over 15% in size
In short: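 HEK293T cells carrying a luciferase reporter tagged to ATAD5 were exposed to compound or DMSO vehicle for 16 hr at 37C, 5% CO2. Amplite was added, and after 30 min at room temperature luciferase activity was read as a marker of ATAD5 induction.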

[3] = qHTS assay for small molecules that induce genotoxicity in human embryonic kidney cells expressing luciferase-tagged ATAD5 - cell viability (AID 651634; calls by dose curve; further: nearly all actives have a fitted effect of over 25% in size)
In short: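 HEK293T cells expressing luciferase-tagged ATAD5 were exposed to compound or DMSO for 15.5 hr at 37C, 5% CO2. Viability was then read as live-cell protease activity by CellTiter-Fluor fluorescence after 30 min at 37C.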

[4] = qHTS assay for small molecule disruptors of the mitochondrial membrane potential - cell viability (AID 720634; calls by dose curve;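 further: human HepG2 liver cancer cells; series mostly up to about 83 µM; nearly all actives have a fitted effect of over 20% in size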)
In short: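 HepG2 cells seeded overnight at 37 C, then exposed to compound or DMSO for 1 hr at 37 C, 5% CO2. m-MPI dye added, then CellTiter-Glo for 30 min at room temperature; viability read as ATP luminescence.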

[5] = qHTS assay to test for compound auto fluorescence at 590 nm (red) in HepG2 cells (AID 720674)
In short: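 Rose Bengal sodium served as the red fluorophore standard. HepG2 monolayers (overnight attachment, MEM with 10% FBS) were exposed to test compounds for 1 hr at 37 C and read at Ex 540/Em 590 nm.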

[6] = qHTS assay to test for compound auto fluorescence at 535 nm (green) in HepG2 cells (AID 720675)
[7] = qHTS assay to test for compound auto fluorescence at 460 nm (blue) in HEK293 cells (AID 720678)
In short: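 Auto fluorescence in the blue band was quantified as triamterene equivalency. HEK293 cells were seeded at 2,000/well, dosed after a 4-5 hr attachment, and kept overnight at 37C before the 405/460 nm reading.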

[8] = qHTS assay to test for compound auto fluorescence at 590 nm (red) in HEK293 cells (AID 720679)
In short: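 Autofluorescence equivalency to Rose Bengal sodium, 540/590nm, in HEK293 cells exposed overnight to 23 nL compound per well.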

[9] = qHTS assay to test for compound auto fluorescence at 535 nm (green) in HEK293 cells (AID 720680)
[10] = qHTS assay to test for compound auto fluorescence at 460 nm (blue) in HEK293 cell free culture (AID 720681)
In short: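 Test compounds were pinned into cell-free culture medium (DMEM with 10% FBS) and fluorescence was read directly at Ex/Em 405/460 nm. Signals were expressed as fluorescence equivalents of triamterene, with DMSO vehicle as control.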

[11] = qHTS assay to test for compound auto fluorescence at 535 nm (green) in HEK293 cell free culture (AID 720682)
In short: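 Compounds were pin-transferred into cell-free DMEM with 10% FBS, and green fluorescence was read at excitation 485 nm and emission 535 nm. Intensities were expressed as fluorescein-equivalent values.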

[12] = qHTS assay to test for compound auto fluorescence at 590 nm (red) in HEK293 cell free culture (AID 720683)
In short: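 Tox21 10K library compounds were pinned into cell-free DMEM with 10% FBS and fluorescence was read at excitation 540 nm. Activity is expressed as Rose Bengal sodium equivalency.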

[13] = qHTS assay to test for compound auto fluorescence at 590 nm (red) in HepG2 cell free culture (AID 720684)
In short: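 Measured in medium alone (MEM containing 10% FBS) following pintool addition of compound; emission at 590 nm with 540 nm excitation, referenced to Rose Bengal sodium.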

[14] = qHTS assay to test for compound auto fluorescence at 535 nm (green) in HepG2 cell free culture (AID 720686)
[15] = qHTS assay to test for compound auto fluorescence at 460 nm (blue) in HepG2 cells (AID 720687)
In short: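 Cells (2,000/well in MEM with 10% FBS) attached overnight at 37 C, then were exposed to compound or DMSO for 1 hr at 37 C, 5% CO2. Fluorescence read at Ex/Em 405/460 nm, expressed as triamterene-equivalent signal.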

[16] = molecular target: Glucocorticoid receptor (Homo sapiens) (UniProt P04150); experiment: qHTS assay to identify small molecule agonists of the glucocorticoid receptor (GR) signaling pathway (AID 720691; active means well fitted activation curve with a large enough effect in the signal ratio in the repeat runs, not every such curve was filed as active; the % refers to the signal ratio)
Chain of Glucocorticoid receptor (Homo sapiens) (P04150 whole entry, looked up): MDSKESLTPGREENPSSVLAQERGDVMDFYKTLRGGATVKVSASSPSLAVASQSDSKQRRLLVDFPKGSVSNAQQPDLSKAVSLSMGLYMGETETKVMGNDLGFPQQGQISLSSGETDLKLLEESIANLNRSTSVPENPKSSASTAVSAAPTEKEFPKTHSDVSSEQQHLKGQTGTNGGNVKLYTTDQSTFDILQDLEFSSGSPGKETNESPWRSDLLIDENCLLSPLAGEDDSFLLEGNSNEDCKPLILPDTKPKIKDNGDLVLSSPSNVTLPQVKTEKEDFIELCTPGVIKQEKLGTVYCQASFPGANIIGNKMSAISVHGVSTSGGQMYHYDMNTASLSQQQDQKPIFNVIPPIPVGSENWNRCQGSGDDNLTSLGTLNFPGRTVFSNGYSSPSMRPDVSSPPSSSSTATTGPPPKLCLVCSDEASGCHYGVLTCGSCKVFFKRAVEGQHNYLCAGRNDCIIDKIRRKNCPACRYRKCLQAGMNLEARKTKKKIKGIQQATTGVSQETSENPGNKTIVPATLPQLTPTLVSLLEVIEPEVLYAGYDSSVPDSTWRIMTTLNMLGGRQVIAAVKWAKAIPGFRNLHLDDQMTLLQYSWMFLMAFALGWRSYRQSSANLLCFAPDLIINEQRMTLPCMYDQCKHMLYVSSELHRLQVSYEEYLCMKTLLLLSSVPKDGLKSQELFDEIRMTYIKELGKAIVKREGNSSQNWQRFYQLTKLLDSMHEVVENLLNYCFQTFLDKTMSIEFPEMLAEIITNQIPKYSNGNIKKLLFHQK
In short: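 GR-bla HeLa cells (beta-lactamase reporter under glucocorticoid response element) were plated 4 h at 37 C/5% CO2, given compounds in DMSO, and incubated 18 h at 37 C. LiveBLAzer B/G FRET substrate was added for 2 h at room temperature, then fluorescence intensity read.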

[17] = molecular target: Glucocorticoid receptor (Homo sapiens) (UniProt P04150); experiment: qHTS assay to identify small molecule antagonists of the glucocorticoid receptor (GR) signaling pathway (AID 720692; active means well fitted inhibition curve with a large enough effect in the signal ratio in the repeat runs, not every such curve was filed as active; the % refers to the signal ratio)
In short: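 GR-bla HeLa cells (beta-lactamase reporter under glucocorticoid response element) were pre-plated 4 h at 37 C, treated with compounds plus 5 nM dexamethasone (final) for 18 h, then read by LiveBLAzer B/G FRET fluorescence after 2 h.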

[18] = qHTS assay for small molecule agonists of the p53 signaling pathway - cell viability (AID 651633; calls by dose curve; further: series mostly up to about 83 µM; nearly all actives have a fitted effect of over 30% in size)
In short: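 p53RE-bla cells, seeded at 4,000 per well and rested 5 h at 37 C/5% CO2, received compounds in DMSO for 16 h at 37 C. CellTiter-Glo was then added, and luminescence was read after 30 min at room temperature to gauge cytotoxicity.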

[19] = qHTS assay for small molecule disruptors of the mitochondrial membrane potential (AID 720635)
In short: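 HepG2 cells (2,000/well) attached overnight at 37C, then took compound for 1 hr at 37C, 5% CO2. Mito-MPS dye was added for 30 min; fluorescence was read at 490/535 nm (monomers) and 540/590 nm (aggregates).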

[20] = qHTS assay to test for compound auto fluorescence at 460 nm (blue) in HepG2 cell free culture (AID 720685)
In short: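 Compound (23 nL) or DMSO pinned into cell-free MEM with 10% FBS; blue fluorescence read at 405/460 nm excitation/emission, expressed as auto-fluorescence equivalency to triamterene.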
On the % scale 0 is the no-effect control and ±100 the full control effect.

O=C(O)CCCCCCCCCC(=O)O
inactive: Potency [1] | Potency [2] | outcome [3] | outcome [4] | outcome [5] | outcome [6] | outcome [7] | outcome [8] | outcome [9] | outcome [10] | outcome [11] | outcome [12] | outcome [13] | outcome [14] | outcome [15] | Potency [16] | outcome [17]

COCc1nnc(-c2ccc[n+]([O-])c2)n1-c1c(Cl)c(Cl)cc2[nH]c(=O)c(=O)[nH]c12
inactive: Potency [2] | outcome [18] | outcome [3] | outcome [4] | Potency [19] | outcome [5] | outcome [6] | outcome [7] | outcome [8] | outcome [9] | outcome [10] | outcome [11] | outcome [12] | outcome [13] | outcome [20] | outcome [14] | outcome [15]

NS(=O)(=O)c1cc2c(cc1C(F)(F)F)NCNS2(=O)=O
inactive: Potency [2] | outcome [18] | outcome [3] | outcome [4] | Potency [19] | fluorescence, relative to Rose Bengal [5] 0.362% [at 18.6 µM] | fluorescence, % of fluorescein control [6] -0.0771% [at 18.6 µM] | fluorescence, % of triamterene [7] -0.352% [at 18.6 µM] | fluorescence, % of fluorescent control [8] -0.333% [at 18.6 µM] | fluorescence, % of fluorescein [9] -0.0035% [at 18.6 µM] | fluorescence, % of fluorescent control [10] 0.05% [at 18.6 µM] | activity change [11] 0.0709% [at 18.6 µM] | fluorescence, % of fluorescent control [12] 0.0039% [at 18.6 µM] | fluorescence, % of Rose Bengal [13] -0.188% [at 18.6 µM] | fluorescence, % of fluorescent control [20] -0.157% [at 18.6 µM] | fluorescence, % of fluorescein control [14] 0.01% [at 18.6 µM] | fluorescence, % of fluorescent control [15] -0.066% [at 18.6 µM] | Potency [16]

O=S(=O)(O)CC(O)CCl (configuration not stated)
inactive: Potency [1] | Potency [2] | outcome [3] | outcome [4] | outcome [5] | outcome [6] | outcome [7] | outcome [8] | outcome [9] | outcome [10] | outcome [11] | outcome [12] | outcome [20] | outcome [14] | outcome [15]

CC(=O)Nc1ccc(OCCOCCOc2ccc(NC(C)=O)cc2)cc1
inactive: Potency [2] | outcome [18] | outcome [3] | outcome [4] | Potency [19] | outcome [5] | outcome [6] | outcome [7] | outcome [8] | outcome [9] | outcome [10] | outcome [11] | outcome [12] | outcome [13] | outcome [20] | outcome [15] | Potency [16]

CC12CCCC=C1C(=O)OC2=O (configuration not stated)
inactive: Potency [1] | Potency [2] | outcome [3] | outcome [4] | outcome [5] | outcome [6] | outcome [7] | outcome [8] | outcome [9] | outcome [10] | outcome [12] | outcome [13] | outcome [20] | outcome [14] | outcome [15]

O=c1c(O)c(O)c1=O
inactive: Potency [1] | outcome [3] | outcome [4] | Potency [19] | outcome [5] | outcome [6] | outcome [7] | outcome [8] | outcome [9] | outcome [10] | outcome [11] | outcome [12] | outcome [13] | outcome [20] | outcome [14] | outcome [15] | Potency [16] | outcome [17]
